From PubChem
Rows were chosen to be rich in hits. Some 2.3% of all compounds tested hit in one or more screens of this group.
Nrf2 ARE act = Nrf2 pathway activation | AREc32 ARE-luciferase reporter (MCF7-derived line), luminescence, 24 h | Potency, µM (series often up to 46.1 µM), for the others: at the top dose activation, most hits filed as activators | 410,000 tested, 0.31% active; note: potency is the fitted concentration of half-maximal effect; % of control where 0% means no effect; nearly all actives have a fitted effect of over 65% in size
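Each well held 1000 AREc32 cells, which were incubated with compound for 24 hr at 37 deg C after overnight attachment, and ARE reporter activity was quantified by firefly luciferase luminescence.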
Nrf2 block = Nrf2 pathway inhibition | A549 ARE-Fluc reporter, luciferase luminescence, 18-24 h | Potency, µM (top dose mostly 46 µM), without a hit: at the top dose activity change, negative = inhibition, usual class: inhibitors | 360,000 tested, 2.1% active; note: potency is the fitted concentration of half-maximal effect; % is set by controls: 0 for no effect and ±100 for the full control effect; nearly all actives have a fitted effect of over 60% in size
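Concentration-response testing used A549 ARE_Fluc cells at 5000 cells/well. Following an 18-24 h compound incubation, viability was read by fluorescence (Ex 405/Em 525) and luciferase output by luminescence.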
Giardia killer = kills Giardia lamblia; Giardia lamblia trophozoite viability; AID 540267; activity change, % at 7.66 µM, hits read low; 340,000 tested, 0.15% active; in the data active = activity change below about -80%; inconclusive = between about -30% and that limit;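 note: parasites exposed to compound for two days anaerobically before the ATP read; % is set by controls: 0 for no effect and ±100 for the full control effect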
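Media and compound were dispensed first, then trophozoites at 100 cells/well; plates sat 48 hrs at 37 deg C without oxygen before ATP luminescence reagent was added and read after 15-30 min at room temperature.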
Anesthetic bind = binds horse apoferritin like a general anesthetic. P02791. Potency, µM (titrated, usually from 77.5 µM), for inactives: at the highest dose activity change, negative = displacement, actives largely listed as inhibitors. AID 485281. 350,000 tested, 0.074% active. apoferritin/1-aminoanthracene competitive binding, fluorescence; note: potency is the fitted concentration of half-maximal effect; % is set by controls: 0 for no effect and ±100 for the full control effect; nearly all actives have a fitted effect of over 20% in size
Target sequence (P02791 2-175 limits assumed): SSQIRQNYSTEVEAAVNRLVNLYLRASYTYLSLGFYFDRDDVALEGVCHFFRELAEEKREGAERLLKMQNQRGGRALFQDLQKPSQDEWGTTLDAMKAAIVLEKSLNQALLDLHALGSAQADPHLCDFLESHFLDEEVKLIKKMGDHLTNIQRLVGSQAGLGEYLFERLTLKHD
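Concentration-response curves derived by four-parameter Hill fitting of normalized fluorescence, where compounds displaced 1-AMA from 10 uM horse apoferritin following a brief 10 min room-temperature incubation; propofol titration acted as positive control.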
mIDH1 inhibitor = human IDH1 R132H inhibition. O75874. IDH1-R132H enzyme, NADPH consumption, diaphorase/resazurin fluorescence. Potency, µM (titrated, usually from 76.6 µM), for the others: at the top dose activity change, negative = inhibition, most hits filed as inhibitors. 390,000 tested, 0.093% active. AID 602179; note: potency is the fitted concentration of half-maximal effect; % is set by controls: 0 for no effect and ±100 for the full control effect; nearly all actives have a fitted effect of over 65% in size
Target sequence (O75874 whole entry R132H, stated change not applied): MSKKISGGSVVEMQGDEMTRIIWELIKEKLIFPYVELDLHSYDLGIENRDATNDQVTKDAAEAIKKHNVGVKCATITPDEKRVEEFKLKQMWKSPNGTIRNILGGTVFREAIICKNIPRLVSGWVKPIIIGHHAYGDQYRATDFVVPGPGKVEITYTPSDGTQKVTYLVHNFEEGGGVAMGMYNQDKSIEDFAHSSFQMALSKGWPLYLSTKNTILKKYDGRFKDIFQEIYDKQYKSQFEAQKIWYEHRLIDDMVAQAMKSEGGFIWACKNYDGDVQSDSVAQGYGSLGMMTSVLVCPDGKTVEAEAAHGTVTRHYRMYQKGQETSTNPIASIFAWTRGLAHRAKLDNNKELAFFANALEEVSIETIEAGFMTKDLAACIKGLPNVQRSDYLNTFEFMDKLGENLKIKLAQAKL
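IDH1-R132H (0.5 ug/mL dispensed) in pH 7.5 Tris buffer was preincubated 30 min with compound, then given a substrate mix of 0.016 mM NADPH and 2 mM alpha-KG for 80 min at room temperature; remaining NADPH was read by diaphorase/resazurin fluorescence.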
A549 viability = A549 cytotoxicity, counter-screen for Nrf2 inhibitors | Potency, µM (highest dose often 46 µM), for the others: at the top dose activity change, negative = cytotoxicity, usual class: inhibitors | 390,000 tested, 0.16% active | A549 ARE-Fluc cells, CellTiter-Fluor viability, 18-24 h; note: potency is the fitted concentration of half-maximal effect; % is set by controls: 0 for no effect and ±100 for the full control effect
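Cytotoxicity counterscreen: CellTiter-Fluor fluorescence was measured in A549 ARE_Fluc cells after 18-24 h of compound exposure in a concentration series. The subsequent BugLite luminescent read reports ARE-luciferase activity.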
Active calls of the source: *; ? = inconclusive; . = no result shown; ! = a repeat was not active; [ ] = remark or other dose. Unless noted, calls come from the whole dose curve; as a rule, active = well fitted curve in the direction sought with a large enough effect; inconclusive = small, poorly fitted or top-dose-only effect, or another doubt; inactive = no such curve, though single readings can be large; an effect the other way counts as inactive or inconclusive.

SMILES | Nrf2 ARE act | Nrf2 block | Giardia killer | Anesthetic bind | mIDH1 inhibitor | A549 viability
Cc1ccc2nc(N3CCN(Cc4nnnn4C4CCCC4)CC3)c(C#N)cc2c1 | -0.7% | 23.1µM* | -17.1 | 1.0% | -2.3% | 0.9%
COc1ccc(-c2nc3cc(NC(=O)Cc4ccc(OC)c(OC)c4)ccc3o2)cc1 | 0.6% | 14.6µM* | -15.9 | -11.1% | 1.3% | ?
Cc1ccccc1OCC(=O)Nc1ccc(N2CCN(C(=O)c3ccco3)CC2)cc1 | 3.0% | 14.6µM* | 0.5 | -9.5% | -2.7% | -23.4%
N#C/C(=C/c1ccc(N2CCCCC2)o1)c1cccc(F)c1 | 14.1µM* | ? | -17.5 | ? | 9.5% | -16.9%
Cc1sc2c(c1C)c(=O)n(-c1ccc(Cl)cc1)c(=O)n2CC(=O)c1ccccc1 | 0.7% | -8.0%[9.27 µM] | . | -8.0% | -5.8% | -7.1%
CCSC(=S)c1c(C)[nH]n(-c2ccccc2)c1=O | 2.6% | ? | -2.0 | -10.7% | 5.0% | ?
COc1ccc(NC(=O)CSc2oc(-c3ccco3)nc2S(=O)(=O)c2ccc(Br)cc2)c(OC)c1 | 3.1% | -1.6%[9.27 µM] | . | -13.0% | 0.0% | -4.6%
Cc1sc2ncnc(N3CCC(C(=O)Nc4cc(Cl)ccc4Cl)CC3)c2c1C | -0.5% | ? | 4.4 | . | 7.2% | -13.2%
COC(=O)c1ccc(/C=C2/SC(=S)N(CCCC(=O)Nc3ccccn3)C2=O)cc1 | 0.3% | 25.8% | 3.8 | -0.9% | 0.4% | -18.9%
CCNC(=S)N1CCN(c2nc(-c3ccc(F)cc3)cs2)CC1 | 0.7% | 18.4µM* | -23.9 | -17.5% | -1.7% | 3.0%
Cc1ccc(-n2cc(CNCCc3cscn3)c(-c3ccc(F)cc3)n2)cc1 | 0.4% | 7.4% | 1.9 | ? | 3.2% | 6.6%
CCOc1cc(/C=C2\CN(C)C/C(=C\c3ccc(O)c(OCC)c3)C2=O)ccc1O | ? | 20.6µM* | -15.7 | 0.5% | -1.0% | 13µM*
COc1cc2ccccc2nn1 | 0.0% | 3.6% | -3.2 | 356.8% | 5.9% | ?
COC(=O)NC(/C(C(=O)OC)=C(\C)NCc1ccccc1)c1ccccc1 (stereo unspecified) | . | . | . | -9.9%[15.3 µM] | . | .
CC(C)C(OC(=O)CNC(=O)c1ccccc1)C(=O)Nc1cc(C(F)(F)F)ccc1Cl (stereo unspecified) | . | -1.1% | . | . | . | 6.4%
CCN(CC)C(=O)c1sc2c(c1C)c(=O)n(CCc1ccccc1)c(=O)n2Cc1ccc(C)cc1 | 3.4% | . | . | 86.4% | 7.9% | -14.3%
CN(C)S(=O)(=O)c1cccc(-c2nn(-c3ccccc3)cc2/C=C(\C#N)c2nc3ccccc3[nH]2)c1 | 0.3% | ? | 15.1 | 1.8% | -4.2% | -10.6%
CCC1(c2ccccc2)NC(=O)NC1=O (stereo unspecified) | . | . | . | 3.8% | . | .
COc1ccc(/C=C/C(=O)Nc2ccc(C)c(S(=O)(=O)N3CCOCC3)c2)cc1 | 0.2% | 23.1µM* | -11.1 | . | -6.9% | -9.7%
COc1ccccc1NC(=O)CSCC(=O)N1c2ccccc2CCc2ccccc21 | 2.3% | 18.4µM* | -17.9 | 10.4% | -6.3% | ?
O=C1C=C(N2CCOCC2)c2ccccc2C1=O | -3.6% | 20.6µM* | 17.5 | -17.8% | 17.5% | ?
Cc1nc(C)c(-c2csc(Nc3ccc(Cl)cn3)n2)s1 | 13.8% | . | . | . | -2.3% | .
Cc1cc2c(s1)c1cnn(Cc3ccc(Cl)cc3)c(=O)c1n2C | . | 3.4% | . | . | . | -5.6%
Cc1ccc(NC(=O)c2ccco2)c([N+](=O)[O-])c1 | 11.2µM* | 92.6% | -26.5 | -7.6% | 11.5% | -0.5%
Cn1cc2ccc(-c3ccc4ncnc(NCc5cccs5)c4c3)cc2n1 | . | ? | . | . | . | -3.5%
SMILES | Nrf2 ARE act | Nrf2 block | Giardia killer | Anesthetic bind | mIDH1 inhibitor | A549 viability
CCn1nc(C)cc1C(=O)OCC(=O)c1ccc(Cl)cc1 | 0.1% | 18.4µM* | ? | -2.3% | -5.4% | 1.5%
CCc1nnc(NC(=O)[C@@H]2CCCN2C(=O)c2cccs2)s1 | . | 6.8% | 0.7 | . | . | 3.0%
O=C(CCCN1C(=O)/C(=C\c2cccc(Br)c2)SC1=S)Nc1cccnc1 | 10µM* | ? | -8.4 | ? | -2.2% | ?
O=C(O)CSCC(=O)N1CCN(c2ccnc3cc(Cl)ccc23)CC1 | -0.7% | -6.6% | 1.0 | 4.3% | 0.0% | -9.2%
O=C(CNC(=O)c1ccncc1)OC(C(=O)Nc1cc(C(F)(F)F)ccc1Cl)c1ccccc1 (stereo unspecified) | . | ? | . | . | . | 16.4%
CCN(CC(=O)NCc1cccs1)C(=O)c1ccc([N+](=O)[O-])o1 | 21.9% | -1.7% | -90.7* | . | 18.1% | -14.8%
CCCN1CNc2c(c(=O)[nH]c(=S)n2CCc2cccs2)C1 | . | -1.3% | -7.3 | . | . | 13.6%
CCN(CC)S(=O)(=O)c1cc(NC(=O)CSc2nc3c(cc2C#N)C(=O)CC(C)(C)C3)ccc1C | 8.1% | 18.4µM* | -4.3 | -15.3% | -2.2% | ?
CCCN1CCC(=O)N(CCSc2ccc(Br)cc2)CC1 | . | ? | 15.0 | -10.4% | . | -11.2%
C=CCN1C=C/C(=C\C=C(C#N)C#N)c2ccccc21 | 3.0% | ? | 2.6 | ? | 12.2% | 18.4µM*
Cc1cccc(-n2c(-c3ccco3)nc3c(cnn3-c3ccccc3C)c2=O)c1 | 2.1% | 20.6µM* | . | -21.1% | 15.7% | -6.0%
COc1ccc(C(=O)Nc2nc(-c3ccc([N+](=O)[O-])cc3)c(-c3ccccc3)s2)cc1 | 0.0% | 13µM* | 10.1 | . | -1.3% | -29.3%
C[C@@H]1C[C@H]2[C@@H]3CCC4=CC(=O)C=C[C@]4(C)[C@@]3(F)[C@@H](O)C[C@]2(C)[C@@]1(O)C(=O)COP(=O)(O)O | -1.1% | 0.0231µM* | 11.6 | -0.5% | 15.3% | -2.3%
Cc1ccccc1S(=O)(=O)N(C)C[C@H]1OCc2cn(nn2)CCCC(=O)N([C@H](C)CO)C[C@@H]1C | 0.0% | . | . | . | . | .
Cc1cc2c(s1)c1cnn(Cc3ccc(Br)cc3)c(=O)c1n2C | . | 10.7% | . | . | . | -3.6%
CCC(C)Oc1ccc(C(=O)Nc2ccc(CN3CCOCC3)cc2)cc1 (stereo unspecified) | 0.2% | 23.1µM* | -10.7 | ? | 1.9% | -19.7%
